Results from PubChem BioAssay (NCATS).
“And” between values parts separate entries of the source, which are not always exact repeats. Equal entries are not always repeated. Records with an inconclusive call do not appear. A number with no mark means an inactive call. The source made the active and inactive calls. Calls follow the shape of the dose curve; as a rule, active = well fitted inhibition curve with a large enough effect; inconclusive = small, poorly fitted or top-dose-only effect; inactive = flat fitted curve, though single readings scatter.

Key:
[1] = Drug repurposing screens with cells derived from glioblastoma tumor samples (AID 1345199); settings: GBM patient neurospheres viability, ATP luminescence, 48 h; also: nearly all actives have a fitted effect of over 40% in size
How it was run: (§1)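 Four patient lines of CD133+ GBM neurospheres were screened at several concentrations; hits were retested in those lines plus three slower-growing GBM lines, using 48-hour treatment and ATP-based viability.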

[2] = system: astro; experiment: as above; settings: viability, ATP luminescence, 48 h; series mostly up to 45.9 µM
How it was run: as §1

[3] = at 45.9 µM (top of the series), tumour line B
[4] = at 45.9 µM (top of the series), tumour line D
[5] = at 46 µM (top of the series), tumour line A
[6] = at 46.1 µM (top of the series), tumour line C
% is scaled to controls: 0 for no effect and ±100 for the full control effect; potency is read from the fitted curve at half-maximal effect.

Row | Structure (SMILES) | activity, negative = cell killing [1, 3] | activity, negative = cell killing [1, 4] | activity, negative = cell killing [1, 5] | activity, negative = cell killing [1, 6] | Potency [2] | Potency ([1]; tumour line A) | Potency ([1]; tumour line B) | Potency ([1]; tumour line D)
1 | NCCCC(=O)O | -13.9% | -9.35% | 3.28% | -16.7% | inactive |  |  | 
2 | CSCC[C@H](NC(=O)[C@H](Cc1ccc(OS(=O)(=O)O)cc1)NC(=O)[C@@H](N)CC(=O)O)C(=O)NCC(=O)N[C@@H](Cc1c[nH]c2ccccc12)C(=O)N[C@@H](CCSC)C(=O)N[C@@H](CC(=O)O)C(=O)N[C@@H](Cc1ccccc1)C(N)=O | -12.8% and -14.6% | -10.7% and -3.46% | -8.64% | 9.45% and -3.35% | inactive |  |  | 
3 | CC#CCC(C)[C@H](O)/C=C/[C@@H]1[C@H]2C/C(=C/CCCC(=O)O)C[C@H]2C[C@H]1O (stereo partly drawn) | -8.92% | -4.73% |  | -5.69% | inactive | 17.8 µM (active) |  | 
4 | C[C@@H]1C[C@H]2C3C[C@H](F)C4=CC(=O)C=CC4(C)[C@@]3(F)[C@@H](O)CC2(C)[C@@]1(O)C(=O)COC(=O)C(C)(C)C (stereo partly drawn) | -6.93% | -10.7% |  | 2.01% | inactive | 12.6 µM (active) |  | 
5 | CCCCCCCCCCCCCCCC(=O)OCCC1CCN(CCCN2c3ccccc3Sc3ccc(S(=O)(=O)N(C)C)cc32)CC1 | -1.24% | -12.7% | -28.1% | 11% | inactive |  |  | 
6 | CC(=O)N[C@@H](C=O)[C@H](O)[C@H](O)[C@@H](O)CO | -7.64% and 0.13% | -11.8% and 0.539% | 1.93% | 6.46% and 10.4% | inactive |  |  | 
7 | C[C@H]1C[C@H]2[C@@H]3CCC4=CC(=O)C=C[C@]4(C)[C@@]3(F)[C@@H](O)C[C@]2(C)[C@@]1(O)C(=O)CCl | 1.74% | -15.9% |  | 12.3% | inactive | 35.5 µM (active) |  | 
8 | CCC(=O)OCC(=O)[C@@]1(OC(=O)CC)[C@H](C)C[C@H]2[C@@H]3CCC4=CC(=O)C=C[C@]4(C)[C@@]3(F)[C@@H](O)C[C@@]21C | -7.21% | -9.28% |  | -2.15% | inactive | 17.8 µM (active) |  | 
9 | NC(=O)C[C@@H](N)C(=O)O | 8.61% | -4.07% | 26.7% | 22.9% | inactive |  |  | 
10 | CCCC(=O)N1CCCN(c2nc(N)c3cc(OC)c(OC)cc3n2)CC1 | -1.44% | -2.77% |  | 14.2% | inactive | 17.8 µM (active) |  | 
11 | CC1(C)S[C@@H]2[C@H](NC(=O)C(C(=O)Oc3ccc4c(c3)CCC4)c3ccccc3)C(=O)N2[C@H]1C(=O)O (stereo partly drawn) | -10.7% | -5.29% | -6.42% | 7.9% | inactive |  |  | 
12 | Nc1c(CC(=O)O)cccc1C(=O)c1ccccc1 | -6.42% and -16.2% | 1.99% and -19.1% | -11.4% | -6.15% and -12.2% | inactive |  |  | 
13 | C1CNCCN1 | -11% | -24.6% | -15.8% | -0.46% | inactive |  |  | 
14 | O=P(O)(O)OC(CO)CO | -13.5% | 14.6% | -6.76% | 3.76% | inactive |  |  | 
15 | CC(=O)S[C@@H]1CC2=CC(=O)CC[C@]2(C)[C@H]2CC[C@@]3(C)[C@@H](CC[C@@]34CCC(=O)O4)[C@H]12 | -27.2% | -26.7% |  | -22.4% | inactive | 10 µM (active) |  | 
16 | NCCCC[C@H](NC(=O)[C@@H]1CCCN1C(=O)[C@@H]1CSSC[C@H](N)C(=O)N[C@@H](Cc2ccc(O)cc2)C(=O)N[C@@H](Cc2ccccc2)C(=O)N[C@@H](CCC(N)=O)C(=O)N[C@@H](CC(N)=O)C(=O)N1)C(=O)NCC(N)=O | -6.49% and -12.6% | -7.59% and -12.4% | -33.8% | 13.1% | inactive |  |  | 
17 | CC(CN(C)C)CN1c2ccccc2S(=O)(=O)c2ccccc21 (stereo not drawn) | -1.87% | -21.7% |  | 14.3% | inactive | 17.8 µM (active) |  | 

Row | Structure (SMILES) | activity, negative = cell killing [1, 3] | activity, negative = cell killing [1, 4] | activity, negative = cell killing [1, 5] | activity, negative = cell killing [1, 6] | Potency [2] | Potency ([1]; tumour line A) | Potency ([1]; tumour line B) | Potency ([1]; tumour line D)
18 | CN[C@H]1CC[C@@H](c2ccc(Cl)c(Cl)c2)c2ccccc21 |  |  |  | 17.5% | 20 µM (active) | 2.24 µM (active) | 17.8 µM (active) | 6.31 µM (active)
19 | CCOC(=O)[C@H](CCc1ccccc1)N[C@@H](C)C(=O)N1CC2(C[C@H]1C(=O)O)SCCS2 | -13.1% | 3.06% | -27.1% | 2.21% | inactive |  |  | 
20 | C[C@H](CSC(=O)c1ccccc1)C(=O)N1C[C@@H](Sc2ccccc2)C[C@H]1C(=O)O | -6.07% | 2.27% | -16.6% | -10.8% | inactive |  |  | 
21 | Cc1[nH]cnc1C[C@H]1CCc2c(C)c3ccccc3n2C1=O | 11.6% | -27.1% | -27.2% | 1.77% | inactive |  |  | 
22 | O=S(=O)(O)Oc1ccc(C(c2ccc(OS(=O)(=O)O)cc2)c2ccccn2)cc1 | 0.447% | -9.15% | 21.1% | 10.6% | inactive |  |  | 
23 | CO/N=C(\C(=O)N[C@@H]1C(=O)N2C(C(=O)OCOC(=O)C(C)(C)C)=C(/C=C\c3scnc3C)CS[C@H]12)c1csc(N)n1 | -2.3% | -0.209% | -23.3% | -3.78% | inactive |  |  | 
24 | O=C[C@H](O)[C@@H](O)[C@H](O[C@H]1O[C@H](CO)[C@@H](O[C@H]2O[C@H](CO)[C@@H](O)[C@H](O)[C@H]2O)[C@H](O)[C@H]1O)[C@H](O)CO | -5.93% | -7.07% | -21.5% | 5.59% | inactive |  |  | 
25 | CCN(CC)c1ccc(N=Nc2ccc(S(=O)(=O)N(C)C)cc2)c(S(=O)(=O)NCC[n+]2ccccc2)c1 | -13% | -3.67% |  | -10.2% | inactive | 35.5 µM (active) |  | 
26 | CN1CCN(C2=Nc3ccccc3Cc3ccccc32)CC1 | -12% | -12.4% |  | -28.3% | inactive | 31.6 µM (active) |  | 
27 | CCOC(=O)[C@H](CCc1ccccc1)N[C@H]1CCCN2CCC[C@@H](C(=O)O)N2C1=O | -17.5% | -14.2% |  | 4.99% | inactive |  |  | 
28 | CCCOc1ccc2nc(NC(=O)OC)sc2c1 |  |  |  | -26.8% | 6.31 µM (active) | 8.91 µM (active) |  | 10 µM (active)
29 | CCCCc1cc2c(=O)c(C(=O)OC)c[nH]c2cc1OCc1ccccc1 | -16.1% | -19.6% |  | -7.65% | inactive |  |  | 
30 | C[C@]12CC[C@@H]3c4ccc(OS(=O)(=O)O)cc4CC[C@H]3[C@@H]1CCC2=O | -10.8% | 4.49% |  | -5.66% | inactive |  |  | 
31 | O=C(CO)[C@@H](O)[C@H](O)[C@H](O)CO | -6.93% | 1.86% | -24.2% | 19% | inactive |  |  | 
32 | O.O=C([O-])CC([S-])C(=O)[O-].[Au+].[Na+].[Na+] (stereo not drawn) | -5.96% | 2.25% |  | 15.2% | inactive |  |  | 
33 | O=C(O)[C@@H](O)[C@H](O)[C@H](O)[C@@H](O)C(=O)O (tested in a mixture with another compound) | -6.98% | -10.8% |  | -8.08% | inactive |  |  | 
34 | CN[C@@H]1CCc2[nH]c3ccc(C(N)=O)cc3c2C1 | -9.15% | -11.6% |  | 28.3% | inactive |  |  | 
